Measurements published in PubChem BioAssay (EPA / NIEHS).
Active and inactive are the calls of the source. Rule for the calls: active = hit-call score of the fitted dose curve at least 0.9, where 1 is the maximum; inactive = score below 0.9.

Tests used:
Settings in all cases: mRNA level, 48 h; actives raise or lower the signal
[1] = read-out: Alkaline Phosphatase, Placental (ALPP) gene, ALPP (gene 250); test: LTEA_HepaRG_ALPP: Life Technologies and Expression Analysis (LTEA) Assay for Alkaline Phosphatase, Placental (ALPP) gene using HepaRG (AID 2283468)
Procedure, shortened: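 Differentiated human HepaRG cells were plated and cultured 48 h, then exposed in duplicate for 48 h in serum-free induction medium to eight half-log concentrations from 100 uM in 0.5% DMSO. ALPP mRNA was measured by TaqMan qRT-PCR, normalized to ACTB, GAPDH, POLR2A.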

[2] = read-out: Bcl-2 (BAD) gene, BAD (gene 572); test: LTEA_HepaRG_BAD: Life Technologies and Expression Analysis (LTEA) Assay for Bcl-2 (BAD) gene using HepaRG (AID 2283469)
Procedure, shortened: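 HepaRG, 48 h exposure, 8-pt half-log curve from 100 uM in 0.5% DMSO, duplicates. Readout: TaqMan qRT-PCR for BAD mRNA, housekeeping-normalised (ACTB/GAPDH/POLR2A); gain or loss fitted against DMSO baseline.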

[3] = read-out: Bcl-2 (BAX) gene, BAX (gene 581); test: LTEA_HepaRG_BAX: Life Technologies and Expression Analysis (LTEA) Assay for Bcl-2 (BAX) gene using HepaRG (AID 2283470)
Procedure, shortened: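 Cells were thawed, plated for 48 h, moved to serum-free induction medium and dosed for 48 h (highest concentration 100 uM, half-log steps, 0.5% DMSO). Total RNA was then analysed for BAX expression by qRT-PCR.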

[4] = read-out: adenosine kinase (ADK) gene, ADK (gene 132); test: LTEA_HepaRG_ADK: Life Technologies and Expression Analysis (LTEA) Assay for adenosine kinase (ADK) gene using HepaRG (AID 2283471)
Procedure, shortened: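 Following 48 h exposure of HepaRG cells in 0.5% DMSO (top concentration 100 uM, duplicate wells), ADK mRNA induction or suppression was measured by qRT-PCR, normalised to ACTB/GAPDH/POLR2A, and fitted bidirectionally relative to vehicle.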

[5] = read-out: Alpha-fetoprotein (AFP) gene, AFP (gene 174); test: LTEA_HepaRG_AFP: Life Technologies and Expression Analysis (LTEA) Assay for Alpha-fetoprotein (AFP) gene using HepaRG (AID 2283472)
Procedure, shortened: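 Chemicals were tested on differentiated HepaRG cells for 48 hours at eight concentrations up to 100 uM, with 0.5% DMSO as vehicle. AFP expression was then quantified by qRT-PCR and analyzed for gain or loss relative to DMSO.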

BCL2L11 (gene 10018) = test: LTEA_HepaRG_BCL2L11: Life Technologies and Expression Analysis (LTEA) Assay for Bcl-2 (BCL2L11) gene using HepaRG (AID 2283473)
Procedure, shortened: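 Differentiated human HepaRG cells in serum-free induction medium were exposed in duplicate for 48 h to eight concentrations (top 100 uM, half-log steps, 0.5% DMSO). BCL2L11 mRNA was quantified by TaqMan qRT-PCR, normalized to ACTB/GAPDH/POLR2A, bidirectional fit versus DMSO.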

[6] = read-out: Apolipoprotein A-V (APOA5) gene, APOA5 (gene 116519); test: LTEA_HepaRG_APOA5: Life Technologies and Expression Analysis (LTEA) Assay for Apolipoprotein A-V (APOA5) gene using HepaRG (AID 2283474)
Procedure, shortened: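 Differentiated human HepaRG cells were exposed in duplicate for 48 h to eight half-log concentrations from 100 uM in 0.5% DMSO. APOA5 mRNA was quantified by TaqMan qRT-PCR, normalized to ACTB, GAPDH and POLR2A, and fitted bidirectionally against DMSO.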

[7] = read-out: Apoptosis regulator Bcl-2 (Homo sapiens) (UniProt P10415); test: LTEA_HepaRG_BCL2: Life Technologies and Expression Analysis (LTEA) Assay for Bcl-2 gene using HepaRG (AID 2283475)
Procedure, shortened: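 Plated human HepaRG cells are exposed to test chemicals for 48 h across eight concentrations from 100 uM downward in half-log steps (0.5% DMSO). BCL2 expression is then measured by qRT-PCR with housekeeping normalisation and fitted bidirectionally against vehicle.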

[8] = read-out: Bcl-2 (BID) gene, BID (gene 637); test: LTEA_HepaRG_BID: Life Technologies and Expression Analysis (LTEA) Assay for Bcl-2 (BID) gene using HepaRG (AID 2283476)
Procedure, shortened: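 Cells are plated, cultured 48 h, switched to serum-free induction medium, then dosed 48 h (100 uM top, half-log steps, 0.5% DMSO). RNA is isolated and BID expression read by qRT-PCR.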

Caspase-3 (Homo sapiens) = Caspase-3 (Homo sapiens) (UniProt P42574); test: LTEA_HepaRG_CASP3: Life Technologies and Expression Analysis (LTEA) Assay for cysteine-aspartic acid protease (CASP3) using HepaRG (AID 2283477)
Procedure, shortened: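 Differentiated human HepaRG cells in serum-free induction medium were exposed 48 h to 8-point half-log concentrations from 100 uM (0.5% DMSO vehicle). CASP3 mRNA was measured by qRT-PCR, normalised to ACTB, GAPDH and POLR2A, with bidirectional fitting against DMSO.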

[9] = read-out: Cytochrome P450 (CYP24A1), CYP24A1 (gene 1591); test: LTEA_HepaRG_CYP24A1: Life Technologies and Expression Analysis (LTEA) Assay for Cytochrome P450 (CYP24A1) using HepaRG (AID 2283478)
Procedure, shortened: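 Differentiated HepaRG cells, pre-cultured 48 h, were exposed in duplicate for 48 h in serum-free induction medium to 8 half-log concentrations (top 100 uM, 0.5% DMSO). CYP24A1 mRNA was quantified by TaqMan qRT-PCR, normalized to ACTB/GAPDH/POLR2A, fitted bidirectionally versus DMSO.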

[10] = read-out: Cytochrome P450 (CYP1A2), CYP1A2 (gene 1544); test: LTEA_HepaRG_CYP1A2: Life Technologies and Expression Analysis (LTEA) Assay for Cytochrome P450 (CYP1A2) using HepaRG (AID 2283479)
Procedure, shortened: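 Differentiated human HepaRG cells in serum-free induction medium were exposed in duplicate for 48 h to 8-point half-log concentrations up to 100 uM in 0.5% DMSO. CYP1A2 mRNA measured by qRT-PCR, normalized to ACTB, GAPDH, POLR2A; bidirectional fit vs DMSO.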

[11] = read-out: cysteine-aspartic acid protease (CASP8), CASP8 (gene 841); test: LTEA_HepaRG_CASP8: Life Technologies and Expression Analysis (LTEA) Assay for cysteine-aspartic acid protease (CASP8) using HepaRG (AID 2283480)
Procedure, shortened: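 qRT-PCR readout of CASP8 mRNA, normalized to three housekeeping genes, after 48 h chemical exposure of HepaRG cells; 8-point half-log series, top 100 uM, 0.5% DMSO vehicle. Bidirectional curve fitting against DMSO baseline.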

[12] = read-out: Cytochrome P450 (CYP2B6), CYP2B6 (gene 1555); test: LTEA_HepaRG_CYP2B6: Life Technologies and Expression Analysis (LTEA) Assay for Cytochrome P450 (CYP2B6) using HepaRG (AID 2283481)
Procedure, shortened: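 Differentiated HepaRG cells, serum-free induction medium, exposed 48 h in duplicate to 8-point half-log concentrations from 100 uM in 0.5% DMSO. CYP2B6 mRNA by qRT-PCR, normalized to ACTB, GAPDH, POLR2A; bidirectional fit versus DMSO.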

[13] = read-out: Cytochrome P450 2C19 (Homo sapiens) (UniProt P33261); test: LTEA_HepaRG_CYP2C19: Life Technologies and Expression Analysis (LTEA) Assay for CYP2C19 using HepaRG (AID 2283482)
Procedure, shortened: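 Differentiated human HepaRG cells were exposed for 48 h in serum-free induction medium to 8 concentrations (top 100 uM, half-log steps, 0.5% DMSO). CYP2C19 mRNA was measured by qRT-PCR, normalized to ACTB/GAPDH/POLR2A, and fitted bidirectionally against DMSO.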

CYP2C8 (gene 1558) = test: LTEA_HepaRG_CYP2C8: Life Technologies and Expression Analysis (LTEA) Assay for CYP2C8 using HepaRG (AID 2283483)
Procedure, shortened: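 HepaRG (human liver line), 48 h chemical exposure, 8-pt half-log series from 100 uM, 0.5% DMSO vehicle. Readout: CYP2C8 transcript by qRT-PCR, housekeeping-normalized. Bidirectional fit vs DMSO baseline.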

CYP2C9 (gene 1559) = test: LTEA_HepaRG_CYP2C9: Life Technologies and Expression Analysis (LTEA) Assay for CYP2C9 using HepaRG (AID 2283484)
Procedure, shortened: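 HepaRG, 48 h dosing, 8-pt half-log series, top 100 uM, 0.5% DMSO vehicle. Read-out: CYP2C9 transcript by TaqMan qRT-PCR, housekeeping-normalized (ACTB/GAPDH/POLR2A). Gain or loss fitted vs DMSO baseline.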

CYP2E1 (gene 1571) = test: LTEA_HepaRG_CYP2E1: Life Technologies and Expression Analysis (LTEA) Assay for CYP2E1 using HepaRG (AID 2283485)
Procedure, shortened: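 Readout is qRT-PCR of CYP2E1 mRNA, normalized to three housekeeping genes and fitted bidirectionally against 0.5% DMSO. HepaRG cells were dosed 48 h at eight concentrations, highest 100 uM with half-log dilutions.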

CYP4A11 (gene 1579) = test: LTEA_HepaRG_CYP4A11: Life Technologies and Expression Analysis (LTEA) Assay for CYP4A11 using HepaRG (AID 2283486)
Procedure, shortened: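 Differentiated HepaRG cells, serum-free induction medium, exposed 48 h in duplicate to 8-point half-log series from 100 uM in 0.5% DMSO. CYP4A11 mRNA measured by qRT-PCR, normalized to ACTB, GAPDH, POLR2A; bidirectional fit versus DMSO.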

Measured: AC50

Sequence of Caspase-3 (Homo sapiens) (P42574 whole entry, looked up): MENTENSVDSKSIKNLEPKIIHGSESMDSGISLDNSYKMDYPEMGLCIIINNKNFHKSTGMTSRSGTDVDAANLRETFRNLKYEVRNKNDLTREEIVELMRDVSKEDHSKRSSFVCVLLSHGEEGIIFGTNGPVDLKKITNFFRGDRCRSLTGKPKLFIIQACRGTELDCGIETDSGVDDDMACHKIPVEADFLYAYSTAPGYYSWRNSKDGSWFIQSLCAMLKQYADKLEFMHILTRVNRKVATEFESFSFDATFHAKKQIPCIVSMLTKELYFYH
Sequence of Cytochrome P450 2C19 (Homo sapiens) (P33261 whole entry, looked up): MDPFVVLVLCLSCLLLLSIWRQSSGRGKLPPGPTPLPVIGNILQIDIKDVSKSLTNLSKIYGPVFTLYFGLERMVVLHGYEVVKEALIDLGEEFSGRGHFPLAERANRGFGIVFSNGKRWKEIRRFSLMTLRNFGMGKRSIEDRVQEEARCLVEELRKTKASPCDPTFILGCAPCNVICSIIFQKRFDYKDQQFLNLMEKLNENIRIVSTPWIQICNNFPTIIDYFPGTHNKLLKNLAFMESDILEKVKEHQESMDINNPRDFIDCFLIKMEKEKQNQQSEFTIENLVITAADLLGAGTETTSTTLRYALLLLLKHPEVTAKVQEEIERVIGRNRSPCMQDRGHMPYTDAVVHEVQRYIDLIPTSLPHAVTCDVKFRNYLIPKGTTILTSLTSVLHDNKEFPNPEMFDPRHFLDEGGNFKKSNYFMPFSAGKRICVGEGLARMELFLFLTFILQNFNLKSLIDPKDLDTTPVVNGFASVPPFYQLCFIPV
Sequence of Apoptosis regulator Bcl-2 (Homo sapiens) (P10415 whole entry, looked up): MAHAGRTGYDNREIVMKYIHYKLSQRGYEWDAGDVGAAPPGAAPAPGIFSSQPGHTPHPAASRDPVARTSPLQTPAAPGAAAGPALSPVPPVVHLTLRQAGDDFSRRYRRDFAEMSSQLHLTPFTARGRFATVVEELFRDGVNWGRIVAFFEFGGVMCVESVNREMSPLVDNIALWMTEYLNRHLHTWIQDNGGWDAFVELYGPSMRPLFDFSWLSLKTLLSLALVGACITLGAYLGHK

Cc1oc(-c2ccccc2)nc1CCOc1ccc(C[C@H](Nc2ccccc2C(=O)c2ccccc2)C(=O)O)cc1
active: [1] 26.1 µM | [4] 30.5 µM | BCL2L11 (gene 10018) 84.6 µM | [8] 75.6 µM | Caspase-3 (Homo sapiens) 32.7 µM | [10] 27.2 µM | [11] 32.1 µM | [12] 18.5 µM | [13] 23.3 µM | CYP2C8 (gene 1558) 25.2 µM | CYP2C9 (gene 1559) 22.5 µM | CYP2E1 (gene 1571) 17.1 µM | CYP4A11 (gene 1579) 28.1 µM
inactive: [2] | [3] | [5] | [6] | [7] | [9]

CCCCCCCCOC(=O)CCCCCCCCC(=O)OCCCCCCCC
active: [10] 29.9 µM
inactive: all other assays above

C=C(C)C(=O)OCCC(F)(F)C(F)(F)C(F)(F)C(F)(F)C(F)(F)C(F)(F)F
active: [12] 11.8 µM | CYP2E1 (gene 1571) 20.1 µM
inactive: all other assays above

CCCCC(CC)COC(=O)CCCCC(=O)OCC(CC)CCCC (centres undefined)
inactive: all assays above

CCc1nn(C2CCCCC2)c2cc(C3(C#N)CCC(C(=O)O)CC3)ccc12 (centres undefined)
active: [1] 50 µM | [3] 50 µM | [5] 64 µM | BCL2L11 (gene 10018) 8.54 µM | [6] 77.4 µM | [7] 74.3 µM | [10] 91 µM | [12] 82.8 µM | [13] 63.3 µM | CYP2C8 (gene 1558) 79.8 µM | CYP2C9 (gene 1559) 63.4 µM | CYP2E1 (gene 1571) 60.6 µM | CYP4A11 (gene 1579) 50.6 µM
inactive: [2] | [4] | [8] | Caspase-3 (Homo sapiens) | [9] | [11]

OCCC(F)(F)C(F)(F)C(F)(F)C(F)(F)C(F)(F)C(F)(F)F
inactive: all assays above

CCCCCCCC(=O)O
active: Caspase-3 (Homo sapiens) 12.5 µM
inactive: all other assays above

c1ccc2c(c1)Cc1ccccc1-2
active: [12] 31.9 µM
inactive: all other assays above

CCCCCCCCC(=O)O
inactive: all assays above

Oc1cc2ccccc2c2ccccc12
active: [10] 22.4 µM
inactive: all other assays above

O=C(O)c1ccccc1C(c1ccc(O)cc1)c1ccc(O)cc1
active: [12] 3.65 µM
inactive: all other assays above
